Source: PubChem BioAssay (Tox21)
Inconclusive results are not listed. Where a call stands in place of a potency, no number is given. Active and inactive are the calls of the source. The call rests on the fitted dose curve.

Molecular target: Acetylcholinesterase (Homo sapiens) (UniProt P22303)
Assay: Acetylcholinesterase (AChE) small molecule antagonists: colormetric cell-based qHTS assay (AID 1347395); further: nearly all actives have a fitted effect of over 30% in size
Conditions: SH-SY5Y cells AChE activity, colorimetric (Ellman); series mostly up to 115 µM
How it was run: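 In this cell-based qHTS, attached SH-SY5Y cells were treated with test chemicals for 30 min, after which acetylthiocholine hydrolysis was followed by DTNB colour development over 90 min at 37 C.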

Sequence of Acetylcholinesterase (Homo sapiens) (P22303 whole entry, looked up): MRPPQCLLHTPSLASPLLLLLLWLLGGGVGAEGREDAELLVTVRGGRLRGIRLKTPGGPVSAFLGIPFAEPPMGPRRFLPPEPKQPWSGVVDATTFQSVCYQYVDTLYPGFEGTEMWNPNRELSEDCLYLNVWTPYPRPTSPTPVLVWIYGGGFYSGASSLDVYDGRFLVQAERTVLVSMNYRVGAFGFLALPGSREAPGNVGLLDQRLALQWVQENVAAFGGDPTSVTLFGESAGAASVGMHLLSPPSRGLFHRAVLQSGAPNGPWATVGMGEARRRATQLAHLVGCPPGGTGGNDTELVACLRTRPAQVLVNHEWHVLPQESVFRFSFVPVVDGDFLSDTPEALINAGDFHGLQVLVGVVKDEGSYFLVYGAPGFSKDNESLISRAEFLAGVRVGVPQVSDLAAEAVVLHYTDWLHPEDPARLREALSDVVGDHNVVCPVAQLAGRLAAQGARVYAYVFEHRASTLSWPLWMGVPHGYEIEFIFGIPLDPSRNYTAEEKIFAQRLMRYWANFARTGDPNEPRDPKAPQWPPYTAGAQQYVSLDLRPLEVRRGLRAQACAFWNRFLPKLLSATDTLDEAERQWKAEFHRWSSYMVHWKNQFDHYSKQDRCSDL

Row | SMILES | Potency
1 | NS(=O)(=O)c1cc2c(cc1Cl)NC(C(Cl)Cl)NS2(=O)=O (stereo not given) | inactive
2 | CCOC(=O)c1ncn2c1CN(C)C(=O)c1cc(F)ccc1-2 | inactive
3 | CCN(CC)C(=O)N1CCN(C)CC1 | inactive
4 | CNC(=O)c1cnn(-c2nc(N)c3ncn([C@@H]4O[C@H](CO)[C@@H](O)[C@H]4O)c3n2)c1 | inactive
5 | O=C1CCCCCCCCCCCCCCCO1 | inactive
6 | Cc1ccnc2ccccc12 | inactive
7 | O=CN1CCOCC1 | inactive
8 | CCC(=O)OCCOc1ccccc1 | inactive
9 | CCN(Cc1cccc(S(=O)(=O)O)c1)c1ccc(C(=C2C=CC(=[N+](CC)Cc3cccc(S(=O)(=O)O)c3)C=C2)c2ccc(O)cc2S(=O)(=O)[O-])cc1 | inactive
10 | O=C(CCCl)NCCc1ccccc1 | inactive
11 | [Cl][Eu]([Cl])[Cl] | inactive
12 | C1C[C@@H]2[C@H]3CC[C@H](C3)[C@@H]2C1 | inactive
13 | C=CC(C)(O)CCCC(C)CCCC(C)CCCC(C)C (stereo not given) | inactive
14 | O=C(Nc1ccccc1)c1ccccc1O | inactive
15 | CCN1CCOCC1 | inactive
16 | NC(=O)c1ccccc1[N+](=O)[O-] | inactive
17 | CC(C)(c1ccc(Oc2ccc3c(c2)C(=O)OC3=O)cc1)c1ccc(Oc2ccc3c(c2)C(=O)OC3=O)cc1 | inactive
18 | c1ccc(CCCc2ccccn2)cc1 | inactive
19 | CC(C)CCC(=O)CCC(C)C | inactive
20 | CCCCCc1ccc(Cl)cc1 | inactive

Row | SMILES | Potency
21 | Cc1cccc(N(C)C(=S)Oc2ccc3c(c2)CCC3)c1 | inactive
22 | CCCCOc1ccc(N)cc1 | inactive
23 | O=C1OC(=O)c2ccccc21 | inactive
24 | CC(C)=CCCC(C)C=O (stereo not given) | inactive
25 | COC(=O)CCSCCC(=O)OC | inactive
26 | COCCO | inactive
27 | CN1CCN(C2=Nc3ccccc3Sc3ccc(Cl)cc32)CC1 | inactive
28 | C=COCCCC | inactive
29 | Clc1ccc2nsnc2c1NC1=NCCN1 | inactive
30 | O=C1c2ccccc2C(=O)c2c(Cl)cccc21 | inactive
31 | CC1=C(O)C(=O)C(C)O1 (stereo not given) | inactive
32 | O=C(O)c1c(Cl)cccc1Cl | inactive
33 | CC/C=C/CCCCCCCCCCOC(C)=O | inactive
34 | O=CCCc1ccccc1 | inactive
35 | CC(C)(C)C(=O)O | inactive
36 | Cc1ccc(N(CCO)CCO)cc1 | inactive
37 | CC1=C(/C=C/C(C)=C/C=C/C(C)=C\C(=O)O)C(C)(C)CCC1 | inactive
38 | CCOC(=O)c1ccccc1O | inactive
39 | CC1CC(=O)CC(C)(C)C1 (stereo not given) | inactive
40 | O=C1OC(OC(=O)c2cccnc2Nc2cccc(C(F)(F)F)c2)c2ccccc21 (stereo not given) | inactive

Molecular target: Acetylcholinesterase (Homo sapiens) (UniProt P22303)
Assay: Acetylcholinesterase (AChE) small molecule antagonists: enzyme-based qHTS assay (AID 1347397); further: nearly all actives have a fitted effect of over 55% in size
Conditions: Potency: AChE enzyme activity inhibition; outcome: AChE enzyme activity inhibition; series mostly up to 115 µM
How it was run: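 Tox21 library chemicals are tested in qHTS format against recombinant human AChE. The enzyme, dispensed at 50 mU/mL, sits with compound for 30 min at room temperature. A DTNB–acetylthiocholine cocktail follows, and colour is read after 10 min.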

Row | SMILES | Potency
41 | NS(=O)(=O)c1cc2c(cc1Cl)NC(C(Cl)Cl)NS2(=O)=O (stereo not given) | inactive
42 | CCOC(=O)c1ncn2c1CN(C)C(=O)c1cc(F)ccc1-2 | inactive
43 | CCN(CC)C(=O)N1CCN(C)CC1 | inactive
44 | CNC(=O)c1cnn(-c2nc(N)c3ncn([C@@H]4O[C@H](CO)[C@@H](O)[C@H]4O)c3n2)c1 | inactive
45 | O=C1CCCCCCCCCCCCCCCO1 | inactive
46 | Cc1ccnc2ccccc12 | inactive
47 | O=CN1CCOCC1 | inactive
48 | CCC(=O)OCCOc1ccccc1 | inactive
49 | CCN(Cc1cccc(S(=O)(=O)O)c1)c1ccc(C(=C2C=CC(=[N+](CC)Cc3cccc(S(=O)(=O)O)c3)C=C2)c2ccc(O)cc2S(=O)(=O)[O-])cc1 | inactive
50 | O=C(CCCl)NCCc1ccccc1 | inactive
51 | [Cl][Eu]([Cl])[Cl] | inactive
52 | C1C[C@@H]2[C@H]3CC[C@H](C3)[C@@H]2C1 | inactive
53 | C=CC(C)(O)CCCC(C)CCCC(C)CCCC(C)C (stereo not given) | inactive
54 | O=C(Nc1ccccc1)c1ccccc1O | inactive
55 | CCN1CCOCC1 | inactive
56 | NC(=O)c1ccccc1[N+](=O)[O-] | inactive
57 | CC(C)(c1ccc(Oc2ccc3c(c2)C(=O)OC3=O)cc1)c1ccc(Oc2ccc3c(c2)C(=O)OC3=O)cc1 | inactive
58 | c1ccc(CCCc2ccccn2)cc1 | inactive
59 | CC(C)CCC(=O)CCC(C)C | inactive
60 | CCCCCc1ccc(Cl)cc1 | inactive

Row | SMILES | Potency
61 | Cc1cccc(N(C)C(=S)Oc2ccc3c(c2)CCC3)c1 | inactive
62 | CCCCOc1ccc(N)cc1 | inactive
63 | O=C1OC(=O)c2ccccc21 | inactive
64 | CC(C)=CCCC(C)C=O (stereo not given) | inactive
65 | COC(=O)CCSCCC(=O)OC | inactive
66 | COCCO | inactive
67 | CN1CCN(C2=Nc3ccccc3Sc3ccc(Cl)cc32)CC1 | inactive
68 | C=COCCCC | inactive
69 | Clc1ccc2nsnc2c1NC1=NCCN1 | inactive
70 | O=C1c2ccccc2C(=O)c2c(Cl)cccc21 | inactive
71 | CC1=C(O)C(=O)C(C)O1 (stereo not given) | inactive
72 | O=C(O)c1c(Cl)cccc1Cl | inactive
73 | CC/C=C/CCCCCCCCCCOC(C)=O | inactive
74 | O=CCCc1ccccc1 | inactive
75 | CC(C)(C)C(=O)O | inactive
76 | Cc1ccc(N(CCO)CCO)cc1 | inactive
77 | CC1=C(/C=C/C(C)=C/C=C/C(C)=C\C(=O)O)C(C)(C)CCC1 | inactive
78 | CCOC(=O)c1ccccc1O | inactive
79 | CC1CC(=O)CC(C)(C)C1 (stereo not given) | inactive
80 | O=C1OC(OC(=O)c2cccnc2Nc2cccc(C(F)(F)F)c2)c2ccccc21 (stereo not given) | inactive
